CCT modulator – modulators of cytosolic chaperonin (CCT/TRiC) activity; activity change, % (test concentration not listed), hits read low; AID 651819; 360,000 tested, 0.3% active; purified chaperonin ATPase assay, HTRF ADP detection, 30 min; in the data active means activity change below about -30%
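TRiC at 40 or 20 nM final (batch-dependent) in 30 mM Tris pH 7.4, 100 mM KCl, 5 mM MgCl2, 1 mM DTT, with compound at single 76 uM and 10 uM ATP, 30 min at 37 deg C. ADP detected by HTRF Transcreener, 665/615 ratio.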
G9a inh – inhibitors of human histone lysine methyltransferase G9a | Q96KQ7 | G9a H3K9 monomethylation, AlphaScreen, 2 h | Potency, µM (titrated, usually from 102 µM), inactives show at the top dose activity, negative = inhibition, hits mostly inhibitors | 350,000 tested, 8.8% active | AID 504332; further: potency means the concentration at half of the fitted maximal effect; nearly all actives have a fitted effect of over 75% in size
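Step 1: enzyme (final 20 nM) with compound, 15 min RT. Step 2: substrate peptide 500 nM and SAM 20 uM, 2 h RT. Step 3: anti-H3K9me1 antibody and AlphaScreen beads, 10 min, then plate read.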
PLK1 PBD inh – inhibitors of human PLK1 polo-box domain binding. P53350. Plk1 PBD binding of FITC phosphopeptide, fluorescence polarization. Potency, µM, without a hit: max response, negative = inhibition, most hits filed as inhibitors. 360,000 tested, 2.8% active; further: potency means the concentration at half of the fitted maximal effect; series mostly up to about 57 µM; nearly all actives have a fitted effect of over 65% in size
Target sequence (P53350 whole entry, looked up, the tested form may be a part): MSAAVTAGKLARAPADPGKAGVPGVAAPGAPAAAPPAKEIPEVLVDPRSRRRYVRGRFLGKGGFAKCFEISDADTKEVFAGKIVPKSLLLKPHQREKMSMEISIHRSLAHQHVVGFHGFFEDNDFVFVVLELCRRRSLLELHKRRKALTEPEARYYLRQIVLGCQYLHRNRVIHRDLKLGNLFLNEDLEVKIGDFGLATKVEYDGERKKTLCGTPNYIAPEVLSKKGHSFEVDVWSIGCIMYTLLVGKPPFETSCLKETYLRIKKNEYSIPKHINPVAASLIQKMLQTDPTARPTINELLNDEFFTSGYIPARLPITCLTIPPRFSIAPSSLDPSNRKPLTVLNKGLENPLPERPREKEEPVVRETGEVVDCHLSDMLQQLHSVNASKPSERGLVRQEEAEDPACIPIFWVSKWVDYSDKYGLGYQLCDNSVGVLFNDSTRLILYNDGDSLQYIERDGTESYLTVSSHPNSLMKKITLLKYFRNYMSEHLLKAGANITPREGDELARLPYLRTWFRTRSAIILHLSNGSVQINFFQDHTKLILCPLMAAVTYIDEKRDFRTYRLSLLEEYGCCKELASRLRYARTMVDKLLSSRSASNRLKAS
Sfp PPTase inh – Sfp phosphopantetheinyl transferase inhibition; Q9F4F7; Biochemical Sfp PPTase activity, qHTS; Potency, µM, inactives show largest response in the series, negative = inhibition, most hits filed as inhibitors; 310,000 tested, 3.5% active; AID 1490;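 further: the enzyme is Sfp with the accession as filed and its product quenches rhodamine fluorescence; potency means the concentration at half of the fitted maximal effect; 0% = enzyme reaction without inhibitor and -100% = no enzyme wells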
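Fluorescence-quenching assay with 15 nM Sfp, 5 uM rhodamine-CoA and 12.5 uM BHQ-2-labelled ybbR peptide in pH 7.6 Hepes/MgCl2 buffer. Enzyme was pre-incubated with compound for 15 min at room temperature. Rate was taken from the 30-min fluorescence change (525/598 nm).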
VDR inhibitor – blocks the human vitamin D receptor; P11473; VDR-SRC2-3 peptide fluorescence polarization, 2 h; Potency, µM, without a hit: max response, negative = inhibition, hits mostly inhibitors; 400,000 tested, 0.93% active; further: potency means the concentration at half of the fitted maximal effect
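Fluorescence polarization assay measuring small-molecule disruption of VDR binding to the coregulator peptide SRC2-3. Compounds were pin-transferred (23 nl) into the reagent mix and incubated 2 h at room temperature before reading.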
Mm-Cpn inhibitor – inhibitors of Methanococcus maripaludis chaperonin TRiC (MmCpn) | AID 504842 | Potency, µM (series often up to 76.9 µM), for inactives: top-dose activity, negative = inhibition, actives largely listed as inhibitors | 330,000 tested, 0.031% active | purified Mm-Cpn ATPase, ADP Transcreener TR-FRET; further: potency means the concentration at half of the fitted maximal effect; nearly all actives have a fitted effect of over 80% in size
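TR-FRET (320 nm excitation; 590 and 665 nm emission) reports ADP made from 10 uM ATP by 25 nM enzyme; compounds were preincubated 10 min, reaction run 30 min, both at 37°C.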
Numbers without * were called inactive; ? = inconclusive; . = no result shown; [ ] = another dose, or the depositor's remark. Compounds with a hit are over-represented: about 10% of the library has one in this group of screens. Unless noted, the call rests on the fitted dose curve; in most records, active means well fitted curve in the direction sought with a large enough effect; inconclusive means small, poorly fitted or top-dose-only effect, or another doubt; inactive means no such curve, though single readings can be large; an effect the other way counts as inactive or inconclusive. Unless noted, on the % scale 0 is the no-effect control and ±100 the full control effect.

SMILES | CCT modulator | G9a inh | PLK1 PBD inh | Sfp PPTase inh | VDR inhibitor | Mm-Cpn inhibitor
O=C(NCC1CCCO1)c1ccc2c(c1)N(Cc1ccccc1)C(=O)CS2 (configuration not stated) | 1 | 17%[59 µM] | 30µM* | 3% | -18% | -1%
C=C(C)C(=O)C1CCCCC1 | . | . | . | -12% | -4% | .
Cc1occc1-c1nnc(SCC(=O)NCCc2ccccc2)n1C(C)c1ccccc1 (configuration not stated) | 1 | 56µM* | -7% | -14% | -6% | 0%
OCCN1CCN(Cc2cc(Cl)c3cccnc3c2O)CC1 | -2 | 50µM* | -8% | 10% | -1% | -2%
Cc1cc(-c2ccc(Cl)cc2Cl)c(C#N)c(=O)[nH]1 | -2 | . | 17µM* | 2% | ? | -2%
Cc1cc(C=O)c(C)n1-c1cc(C(=O)O)cc(C(=O)O)c1 | -1 | . | ? | 3% | 10% | -2%
COc1ccc([C@@H]2CNC(=O)C2)cc1OC1CCCC1 | . | 26%[21.5 µM] | . | -30% | 2% | .
O=C(COc1ccc2ccccc2c1)NNC(=O)c1cnccn1 | -2 | 0.63µM* | 2% | 10% | -7% | 2%
CN(Cc1ccco1)Cc1ccc(O)c2ncccc12 | . | 1.4µM* | . | . | -19% | 0%
Oc1ccc2ccccc2c1/C=N/n1cnnc1 | 0 | 32µM* | -15% | 1% | 20% | -24%
CC(=O)c1c(C)oc2ccc(N(C(C)=O)S(=O)(=O)c3cccc([N+](=O)[O-])c3)cc12 | 1 | -43% | -12% | 10% | -12% | 0%
Cc1ccc(SCC(=O)Nc2nnc(C(C)(C)C)s2)cc1 | -5 | -27%[12.7 µM] | 21µM* | -2% | 4% | 1%
CCOc1cc(-c2nn3cnnc3s2)cc(OCC)c1OCC | -2 | 2% | 3.8µM* | 11% | ? | 0%
CCn1c2ccccc2c2cc(CN3CCN(Cc4ccccc4F)CC3)ccc21 | . | 2µM* | . | . | -8% | .
O=C(O)c1nc2ccccc2nc1C(=O)O | -3 | ? | -12% | -8% | 7% | 2%
CC1CCCN(S(=O)(=O)c2ccc(C(=O)NC(C)c3ccccc3)cc2)C1 (configuration not stated) | 0 | 18µM* | -9% | . | ? | 1%
Cc1ccc(Cl)cc1N1CCN(C(=O)COCc2cc(-c3ccc4c(c3)OCO4)on2)CC1 | . | -9%[59 µM] | . | . | 1% | .
O=C(Nc1ccc(-c2nc3cc(Cl)ccc3o2)cc1)c1cc(Br)ccc1Cl | . | 9%[59 µM] | . | . | -15% | .
C1=C(c2ccccc2)N2CCN=C2S1 | -2 | -36%[59 µM] | -5% | 14% | -4% | 1%
Cc1ccc(NC(=O)c2cnccn2)nc1 | 0 | 45µM* | -6% | -2% | -9% | 0%
CCOc1ccccc1CN1CCc2nc(N3CCN(C)CC3)ncc2C1 | . | -3%[12.7 µM] | . | . | 8% | .
COC(=O)c1ccccc1NC(=O)Nc1cccs1 | -2 | ? | 0% | 40µM* | -11% | 0%
CCc1cccc2c(C(=O)COC(=O)/C=C/c3ccc(O)c(OC)c3)c[nH]c12 | -1 | 45µM* | -5% | 11% | 6% | -1%
COCCNC(=O)c1c(NC(=O)c2cc(=O)c3cc(Cl)ccc3o2)sc2c1CCCC2 | . | 10%[59 µM] | . | . | -4% | .
CCOC(=O)c1ccc(NC(=O)CC2Sc3ncnn3C2=O)cc1 (configuration not stated) | 3 | 2.2µM* | ? | 22µM* | 1% | -1%
